Calls of active or inactive are those of the source. The call rests on the fitted dose curve.

A short description of one assay: qHTS drug screen for cell cycle checkpoint inhibitors in PARPi-resistant BRCA-mutant ovarian cancer cell lines. (AID 1963452). To be noted: PEO1/OlaR viability, CellTiter-Glo luminescence, 96 h; stronger effect = lower value. In outline: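 PEO1, PEO4 and PEO1/OlaR ovarian cancer cells, 600 per well, exposed 96 h at 37C to a dilution series. Viability read by CellTiter-Glo luminescence, normalized to DMSO and empty wells; activity summarized as Z-AUC.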
As to `CNCCN(C)Cc1cn[nH]c1-c1ccc(OC2CC(OCCC3CCOCC3)C2)cc1` (stereo unspecified), the Z-AUC was -0.683 (inactive).
Still for that read-out and setting: the figure for `O=C(c1ccc(F)c(F)c1Nc1ccc(I)cc1F)N1CC(O)([C@@H]2CCCCN2)C1` is -1.02 (inactive); for `Cn1c(NC[C@@H](N)Cc2ccccc2)nc(-c2ccncc2)c(-c2ccc3ccccc3c2)c1=O` it is -0.2 (inactive); for `N#C[C@@H]1C[C@@H]2C[C@@H]2N1C(=O)[C@@H](N)C12CC3CC(CC(O)(C3)C1)C2` it is -0.557 (inactive).
Take `COc1cc(N2CCN(C(C)=O)CC2)ccc1Nc1ncc(Cl)c(Nc2ccc(N3CCN(C(C)=O)CC3)cc2OC)n1`: the Z-AUC is 0.859 (inactive).
With `COCCNCc1ccc(-c2cc3nccc(Oc4ccc(NC(=S)NC(=O)Cc5ccc(F)cc5)cc4F)c3s2)nc1`, the Z-AUC was 0.225 (inactive).
For `Cc1cc(CS(=O)(=O)c2ccccc2)cc(OCc2ccc(CN3CCC[C@@H]3CO)cc2)c1`, the Z-AUC is 0.153 (inactive).

Staying with this assay, now noted: PEO1/OlaR viability, CellTiter-Glo luminescence, 96 h; measured here: PEO1 parental Z-AUC; stronger effect = lower value.
On to `CNCCN(C)Cc1cn[nH]c1-c1ccc(OC2CC(OCCC3CCOCC3)C2)cc1` (stereo unspecified), for which the Z-AUC is -1.
The same measure, in the same setting: in the case of `O=C(c1ccc(F)c(F)c1Nc1ccc(I)cc1F)N1CC(O)([C@@H]2CCCCN2)C1` it was -0.911; in that of `Cn1c(NC[C@@H](N)Cc2ccccc2)nc(-c2ccncc2)c(-c2ccc3ccccc3c2)c1=O`, 0.768.
Same read-out and setting: the figure for `N#C[C@@H]1C[C@@H]2C[C@@H]2N1C(=O)[C@@H](N)C12CC3CC(CC(O)(C3)C1)C2` is 0.593; for `COc1cc(N2CCN(C(C)=O)CC2)ccc1Nc1ncc(Cl)c(Nc2ccc(N3CCN(C(C)=O)CC3)cc2OC)n1` it is 0.393.
Still for that read-out and setting: in the case of `COCCNCc1ccc(-c2cc3nccc(Oc4ccc(NC(=S)NC(=O)Cc5ccc(F)cc5)cc4F)c3s2)nc1` it was -0.316; in that of `Cc1cc(CS(=O)(=O)c2ccccc2)cc(OCc2ccc(CN3CCC[C@@H]3CO)cc2)c1`, 0.253.

Still in this assay, the particulars now being: PEO1/OlaR viability, CellTiter-Glo luminescence, 96 h; measured here: PEO4 Z-AUC; stronger effect = lower value.
Take `CNCCN(C)Cc1cn[nH]c1-c1ccc(OC2CC(OCCC3CCOCC3)C2)cc1` (stereo unspecified): the Z-AUC is -0.979.
Still for that read-out and setting: the figure for `O=C(c1ccc(F)c(F)c1Nc1ccc(I)cc1F)N1CC(O)([C@@H]2CCCCN2)C1` is -1.32; for `Cn1c(NC[C@@H](N)Cc2ccccc2)nc(-c2ccncc2)c(-c2ccc3ccccc3c2)c1=O` it is 0.932; for `N#C[C@@H]1C[C@@H]2C[C@@H]2N1C(=O)[C@@H](N)C12CC3CC(CC(O)(C3)C1)C2` it is -0.565.
`COc1cc(N2CCN(C(C)=O)CC2)ccc1Nc1ncc(Cl)c(Nc2ccc(N3CCN(C(C)=O)CC3)cc2OC)n1`: the Z-AUC is 0.132.
Same read-out and setting: the figure for `COCCNCc1ccc(-c2cc3nccc(Oc4ccc(NC(=S)NC(=O)Cc5ccc(F)cc5)cc4F)c3s2)nc1` is 0.00247; for `Cc1cc(CS(=O)(=O)c2ccccc2)cc(OCc2ccc(CN3CCC[C@@H]3CO)cc2)c1` it is 0.0408.
